Assay outcomes deposited in PubChem by National Center for Advancing Translational Sciences (NCATS).
An excerpt weighted towards active compounds, which were near 3.8% of everything screened.
HepG2 tox: counter-screen for TGF-b inhibitors: cytotoxicity in HepG2 cells; HepG2 CAGA-GFP viability, ATP luminescence, 18 h; Potency, µM (series often up to 46.1 µM), inactives show at the top dose activity change, negative = cytotoxicity, most hits filed as cytotoxic; hit rate 0.76% among 410,000
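CellTiter-Glo luminescence gave cytotoxicity after 18 hours at 37 degrees C. The cells were HepG2 CAGA-GFP in 1% FBS DMEM, stimulated with 500 pg/mL TGF-beta after compound addition. %Activity was normalised to no-cell wells (complete cell-killing) and DMSO (no toxicity), and curves were fitted and classified.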
ATXN2 expr inh: ATXN2 expression inhibition; hit rate 0.72% among 360,000; AID 1745845; HEK-293 ATXN2-luciferase reporter, luminescence, 24 h; Potency, µM (titrated, usually from 57 µM), for the others: at the top dose activity change, negative = inhibition, usual class: inhibitors; note: % is set by controls: 0 for no effect and ±100 for the full control effect; nearly all actives have a fitted effect of over 55% in size
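qHTS (up to 57 uM final) was run with 24 h compound exposure of reporter cells at 37 °C. Each well was multiplexed: SteadyGlo luminescence measured ATXN2-luciferase expression after a fluorogenic Gly-Phe-AFC viability readout (25 uM final).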
ATXN viability: reduces viability in counter-screen for ATXN expression inhibitors. S2 cells (HEK-293 line with an ATXN2-luciferase reporter) viability, CellTiter-Fluor protease fluorescence, 24 h. AID 651635. Potency, µM (highest dose often 56.7 µM), actives largely listed as cytotoxic. hit rate 0.49% among 400,000; note: nearly all actives have a fitted effect of over 40% in size
HT1080NT lethal: kills 2HG-producing HT-1080-NT fibrosarcoma cells; HT-1080-NT fibrosarcoma viability, CellTiter-Glo ATP luminescence, 48 h; Potency, µM (highest dose often 46.1 µM), without a hit: at the highest dose activity, negative = less viability, usual class: cytotoxic; hit rate 1.6% among 360,000; AID 686970;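 note: NT is the 2HG producing partner of a matched IDH1 knockdown line; 0% = DMSO-treated cells and -100% = media-only wells without cells; nearly all actives have a fitted effect of over 55% in size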
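Viability by CellTiter-Glo luminescence after 48 h compound exposure at 37C of HT-1080-NT cells (750/well, RPMI, 5% FBS). % activity scaled between DMSO wells and medium-only wells, then curve-fitted and categorized by curve class.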
HT1080 IDH1KD tx: toxicity to HT-1080 IDH1 knockdown cells (counter line). AID 686971. Potency, µM (highest dose often 46.1 µM), for the others: at the highest dose activity, negative = toxicity, actives largely listed as cytotoxic. hit rate 2% among 360,000. HT-1080 IDH1 knockdown viability, ATP luminescence, 48 h;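 note: 0% = DMSO wells and -100% = cell-free medium wells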
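IDH1KD HT-1080 cells, 750/well, RPMI + 5% FBS; compound pinned after 2 h settling; 48 h, 37 °C; CellTiter-Glo luminescence; % activity normalised to DMSO and no-cell wells; curves fitted, classed by r2 and efficacy.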
TGFb inhibitor: TGF-b pathway inhibition; HepG2 CAGA-GFP TGF-b/SMAD3 reporter, GFP fluorescence, 18 h; TGF-beta stimulated, 500 pg/mL final; Potency, µM (top dose mostly 46.1 µM), for inactives: at the highest dose activity, negative = inhibition, usual class: inhibitors; hit rate 1.2% among 410,000; note: % is set by controls: 0 for no effect and ±100 for the full control effect; nearly all actives have a fitted effect of over 65% in size
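TGF-beta reporter screen: HEPG2 CAGA-GFP, 1% FBS, 500 pg/mL TGF-beta final, 18 h; per-cell GFP summed per well; curves fitted and categorized by class.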
Numbers without * were called inactive; i = inactive; ? = inconclusive; · = not tested or not shown; ! = not active in a repeat; [ ] = remark or other dose. Calls come from the whole dose curve; as a rule, active = well fitted curve in the direction sought with a large enough effect; inconclusive = small, poorly fitted or top-dose-only effect, or another doubt; inactive = no such curve, though single readings can be large; an effect the other way counts as inactive or inconclusive. Potency is the fitted concentration of half-maximal effect.

SMILES	HepG2 tox	ATXN2 expr inh	ATXN viability	HT1080NT lethal	HT1080 IDH1KD tx	TGFb inhibitor
Cc1cc(C)cc(NC(=O)CCc2nc3sc4c(c3c(=O)[nH]2)CCCC4)c1	-85%	8.9µM*	?	-14%	-13%	?
O=c1cc(-c2cccc3c2Sc2ccccc2S3)oc(N2CCOCC2)c1	·	-29%	·	·	·	·
CN(N=O)C(=O)N[C@@H]1[C@@H](O)[C@H](O)[C@@H](CO)O[C@@H]1O	·	9%	i	·	·	·
CC(OC(=O)c1ccc(S(C)(=O)=O)c([N+](=O)[O-])c1)C(=O)NC1C2CC3CC(C2)CC1C3 (stereo not drawn)	-101%	?	3.2µM*	·	·	3.2µM*
CCOC(=O)C1=C(c2ccccc2)Nc2ncnn2C1c1ccc(C(=O)O)cc1 (stereo not drawn)	-15%	0%	i	23%	20%	-3%
O=C(NN=Cc1ccccc1O)c1cccc([N+](=O)[O-])c1	-28%	?	?	0.29µM*	1.2µM*	-15%
COc1ccc(OCC(=O)Nc2cc(-c3nc4ccccc4o3)ccc2Cl)cc1	0%	29%	i	·	·	6%
O=C(CN1CCSc2ccccc21)N1CCN(c2cccc(Cl)c2)CC1	2%	4%	i	·	·	2%
O=[N+]([O-])c1ccc(O)c(/C=N/NC(=S)Nc2ccc(Cl)cc2Cl)c1	-5%	-7%	i	?	23µM*	?
NC(CCc1ccccc1)c1csc(Nc2ccccn2)n1 (stereo not drawn)	-60%	?	?	?	16µM*	?
O=C(N/N=C/c1c(O)n(-c2ccccc2Cl)c(=O)c2ccccc12)c1cccnc1	-6%	2%[11.3 µM]	·	6.5µM*	9.2µM*	-11%
CC(C)=CCc1cc([C@@H]2COc3c(ccc4c3C=CC(C)(C)O4)C2)c(O)cc1O	16µM*	?	·	?	?	14µM*
O=C(C=CC#Cc1cccc(NS(=O)(=O)c2ccccc2)c1)NO	·	-55%	·	·	·	·
CCOC(=O)C1=C(CN2CCN(c3ccc(Cl)cc3)CC2)NC(=O)NC1c1ccc(F)cc1 (stereo not drawn)	-39%	6%	i	·	·	16µM*
COC(=O)C1CCN(Cc2ccc3c(c2)CN(C(=O)c2cc(-c4ccc(C)o4)[nH]n2)CCO3)CC1	·	·	i	·	·	·
CCOC(=O)c1ccc(N2C(=O)c3n[nH]c(-c4cccs4)c3C2c2ccc(C(C)C)cc2)cc1 (stereo not drawn)	1%	5%	i	·	·	?
c1ccc2nc3c(nc2c1)c1ccccc1n3CCN1CCOCC1	-14%	-28%	i	-21%	13µM*	16%
CCOC(=O)N1CCN(C(=O)CSc2cc(C)nc3c(-c4ccccc4OC)c(C)nn23)CC1	-77%	-9%	?	10µM*	11µM*	?
CCc1ccc(C2c3c(-c4cc(C)ccc4O)n[nH]c3C(=O)N2Cc2cccnc2)cc1 (stereo not drawn)	20µM*	?	·	·	·	?
Nc1nc2c(Br)ccc(Br)c2cc1C(=O)NCc1cccc2ccccc12	·	-3%	?	-20%	16µM*	·
COc1ccc(Cn2cc3c(-c4ccc(F)cc4)nnc-3c3cc(OC)c(OC)cc32)cc1	-108%	32µM*	i	?	?	25%
Cc1ccccc1-c1cnc(C(O)c2ccc(Cl)c(F)c2)[nH]1 (stereo not drawn)	3.2µM*	3%	i	-20%	-15%	-21%
COc1ccc(Cc2c3cc(OC)c(OC)cc3cc[n+]2C)cc1OC	-21%	-9%	i	3%	-3%	-9%
C[C@]12CCC(=O)C=C1CC[C@@H]1[C@H]2[C@@H](O)C[C@@]2(C)[C@H]1CC[C@]2(O)C(=O)CO	·	-11%	·	·	·	·
Cc1ccc(-c2nnc(Nc3ccc(O)cc3)c3ccccc23)cc1S(=O)(=O)NCC1CCCO1 (stereo not drawn)	5%	-24%	?	·	·	6.3µM*
SMILES	HepG2 tox	ATXN2 expr inh	ATXN viability	HT1080NT lethal	HT1080 IDH1KD tx	TGFb inhibitor
COc1ccccc1C1NC(=O)c2n[nH]c(-c3cccs3)c21 (stereo not drawn)	-15%	1%	i	·	·	-26%
O=S(=O)(Nc1cccc(-c2nc3cccnc3s2)c1)c1ccc2c(c1)CCCC2	10µM*	-6%	·	2%	-8%	13µM*
COC(=O)CCN(Cc1ccco1)S(=O)(=O)c1ccc(F)cc1Br	4%	·	·	·	·	0%
CCC(=O)N1CCN(c2ccnc3cc(Cl)ccc23)CC1	-9%	?	?	-8%	2%	-3%
CCC(CC)=NNc1cccc([N+](=O)[O-])c1	-1%	-20%	?	-23%	?	-4%
COc1cccc2c(N/N=C/c3ccccc3)cc(C)nc12	33%	-35%	i	-2%	0%	2%
CC(C)(C)c1nnc(NC(=O)C2CCN(C(=O)c3ccccc3)CC2)s1	-21%	·	·	·	·	-20%
CCc1nc2c(OCc3cccc(OC)c3)cccn2c1N(C)C(=O)c1ccccc1F	-25%	-7%	?	-8%	-18%	14%
COc1cccc(Cn2cnc(-c3ccccc3OC)c2-c2cccs2)c1	·	-25%	i	?	-23%	·
Cc1nc2cc(NS(=O)(=O)c3c(C)c(C)cc(C)c3C)ccc2s1	-37%	-11%	?	13µM*	13µM*	?
CCOC(=O)c1c(-c2ccc(-c3ccccc3)cc2)csc1NC(=O)CNCCN(C)C	i	?	?	9.2µM*	9.2µM*	?
CCc1cccc(NC(=O)C2CCN(C(=O)c3cnn(-c4ccccc4)c3-n3cccc3)CC2)c1	-21%	?	?	·	·	?
CCOc1ccc(-c2nc(SCC(=O)Nc3ccc4c(c3)OCCO4)c(-c3ccc(F)cc3)[nH]2)cc1	13µM*	4%	i	·	·	?
COc1ccccc1NC(=O)c1cnc(SCC(=O)N2CCOCC2)n(C)c1=O	-24%	13%	i	·	·	-19%
COCCCC1CCN(C(=O)c2cc(COc3ccc(C)nc3)on2)CC1	9%	-14%	i	?	-13%	10%
COc1cc(=O)n2c(c1C(=O)NCc1ccsc1)CCN(Cc1nc3ccccc3[nH]1)CC2	·	·	i	·	·	·
OC1(c2ccc(Cl)cc2)CCNCC1	·	-18%	i	·	·	·
